{"source": "PubChem BioAssay (Tox21)", "note": "Records with an inconclusive call do not appear. Entries that show only a call come without a potency. The source made the active and inactive calls. Calls follow the shape of the dose curve; as a rule, active = well fitted cell-killing curve with a large enough effect in the repeat runs; inconclusive = weak or mixed curves; inactive = no such curve, though single readings can be large or run the other way. Potency is read from the fitted curve at half-maximal effect."}
{"assay": "qHTS assay to identify small molecule antagonists of the androgen receptor (AR) signaling pathway - cell viability counter screen (AID 743033; also: nearly all actives have a fitted effect of over 45% in size)", "settings": "AR-bla HEK293 viability, CellTiter-Glo luminescence, 16 h; series mostly up to 58.5 µM", "excerpt": "National Center for Advancing Translational Sciences [NCATS]\nNIH Chemical Genomics Center [NCGC]\nU.S. Environmental Protection Agency [EPA]\nNational Institutes of Environmental Health Sciences [NIEHS]\nNational Toxicology Program [NTP]\nU.S. Food and Drug Administration [FDA]\nAndrogen receptor (AR), a nuclear hormone receptor, plays a critical role in AR-dependent prostate cancer and other androgen related diseases. Endocrine disrupting chemicals (EDCs) and their interactions with steroid hormone receptors like AR may cause disruption of normal endocrine function as well as interfere with metabolic homeostasis, reproduction, developmental and behavioral functions. To identify the compounds that inhibit AR signaling, GeneBLAzer AR-UAS-bla-GripTite cell line (Invitrogen, Carlsbad, CA, USA) containing a beta-lactamase reporter gene under control of an Upstream Activator Sequence (UAS) stably integrated into HEK293 cells was used to screen the Tox21 10K compound library. The cytotoxicity of the Tox21 compound library against the AR-bla cell line was tested in parallel by measuring the cell viability using CellTiter-Glo assay in the same wells.\nTox21 Assay Protocol Summary:\nAR-bla cells were dispensed at 2,000 cells/5 uL of assay medium per well into black wall/clear-bottom 1536-well plates using a Multidrop Combi (ThermoFisher Scientific, Waltham, MA) dispenser. After the assay plates were incubated at a 37C and 5% CO2 for 4 hr, 23 nL of compounds dissolved in DMSO, positive controls or DMSO only was transferred to the assay plate by a Pintool station (Kalypsys, San Diego, CA), followed by addition of 1 uL of agonist (R1881) in culture medium using a Bioraptr Flying Reagent Dispenser (FRD) workstation (Beckman Coulter, Indianapolis, IN, USA). The plates were incubated at a 37C and 5% CO2 for 16 h. After 1 uL of LiveBLAzerTM B/G FRET substrate was added using a Bioraptr FRD, the plates were incubated at room temperature for 2 h and fluorescence intensity was measured by an Envision plate reader (PerkinElmer, Shelton, CT). For cell viability readout that measures cytotoxicity, 4 ul/well of CellTiter-Glo reagent was added into the assay plates using a Bioraptr FRD. After 30 min incubation at room temperature, the luminescence intensity in the plates was measured using a ViewLux (PerkinElmer) plate reader."}
{"smiles": "CNC(=O)O/N=C(\\C)SC", "Potency": "inactive"}
{"smiles": "ClC(Cl)(Cl)C(Cl)(Cl)Cl", "Potency": "inactive"}
{"smiles": "O=C(O)C(Br)CBr", "note": "(stereo not given)", "Potency": "inactive"}
{"smiles": "O=C(CCCN1CCC(n2c(=O)[nH]c3ccccc32)CC1)c1ccc(F)cc1", "Potency": "inactive"}
{"smiles": "CCOc1nc(C(Cl)(Cl)Cl)ns1", "Potency": "inactive"}
{"smiles": "CCCCOC(=O)c1ccccc1C(=O)O", "Potency": "inactive"}
{"smiles": "CC(=O)CCc1ccc2c(c1)OCO2", "Potency": "inactive"}
{"smiles": "COC(=O)COc1ccc(Cl)cc1Cl", "Potency": "inactive"}
{"smiles": "CNNC", "Potency": "inactive"}
{"smiles": "CCCCOC(=O)[C@@H](C)Oc1ccc(Oc2ccc(C#N)cc2F)cc1", "Potency": "inactive"}
{"smiles": "CC(C)CP(=S)(S)CC(C)C", "Potency": "17.4 µM (active)"}
{"smiles": "CCCCOP(=O)(O)OCCCC", "Potency": "inactive"}
{"smiles": "O=P(O)(Oc1ccccc1)Oc1ccccc1", "Potency": "inactive"}
{"smiles": "COC(=O)C1=CCCN(C)C1", "Potency": "inactive"}
{"smiles": "CCC(C)n1c(=O)[nH]c(C)c(Br)c1=O", "note": "(stereo not given)", "Potency": "inactive"}
{"smiles": "O=C(Oc1ccc(Br)cc1)N1CCN2CCC1CC2", "Potency": "inactive"}
{"smiles": "NC(=O)O", "Potency": "inactive"}
{"smiles": "COC(=O)c1ccccc1S(=O)(=O)NC(=O)Nc1nc(C)cc(C)n1", "Potency": "inactive"}
{"smiles": "CCCCCCI", "Potency": "inactive"}
{"smiles": "O=CNC(N1CCN(C(NC=O)C(Cl)(Cl)Cl)CC1)C(Cl)(Cl)Cl", "note": "(stereo not given)", "Potency": "inactive"}
{"smiles": "O=C1CN=C(c2ccccc2)c2cc([N+](=O)[O-])ccc2N1", "Potency": "inactive"}
{"smiles": "[Cl][Sn]([Cl])([Cl])[Cl]", "Potency": "inactive"}
{"smiles": "CC(COc1ccc(Oc2ccccc2)cc1)Oc1ccccn1", "note": "(stereo not given)", "Potency": "inactive"}
{"smiles": "CC(=O)CC(c1ccc(Cl)cc1)c1c(O)c2ccccc2oc1=O", "note": "(stereo not given)", "Potency": "inactive"}
{"smiles": "OC(c1ccccc1)(c1ccccc1)C1CCNCC1", "Potency": "inactive"}
{"smiles": "COc1cc(OC)nc(Oc2cccc(Oc3nc(OC)cc(OC)n3)c2C(=O)O)n1", "Potency": "inactive"}
{"smiles": "CCN(CC)C(=O)[C@@H]1C=C2c3cccc4[nH]cc(c34)C[C@H]2N(C)C1", "Potency": "inactive"}
{"smiles": "N#CCCC#N", "Potency": "inactive"}
{"smiles": "CC(=O)[C@H]1CC[C@H]2[C@@H]3CC[C@H]4C[C@H](O)CC[C@]4(C)[C@H]3C(=O)C[C@]12C", "Potency": "inactive"}
{"smiles": "COc1ccc2c(c1OC)CN1CCc3cc4c(cc3C1C2)OCO4", "note": "(stereo not given)", "Potency": "inactive"}
{"smiles": "C#CCN1C(=O)COc2cc(F)c(N3C(=O)C4=C(CCCC4)C3=O)cc21", "Potency": "inactive"}
{"smiles": "CCOP(=S)(OCC)Oc1nc(Cl)n(C(C)C)n1", "Potency": "inactive"}
{"smiles": "Cc1ncc(CNC(=O)N(CCCl)N=O)c(N)n1", "Potency": "inactive"}
{"smiles": "CCCCN(CCCCO)N=O", "Potency": "inactive"}
{"smiles": "CCOP(=S)(OCC)SCSP(=S)(OCC)OCC", "Potency": "inactive"}
{"smiles": "NC(=O)c1cc([N+](=O)[O-])cc([N+](=O)[O-])c1", "Potency": "inactive"}
{"smiles": "ClC(Cl)Br", "Potency": "inactive"}
{"smiles": "CNC(=O)N(C)c1nc2ccccc2s1", "Potency": "inactive"}
{"smiles": "Cc1ncc2n1-c1ccc(Cl)cc1C(c1ccccc1F)=NC2", "Potency": "inactive"}
{"smiles": "CC1=NNC(=O)N(/N=C/c2cccnc2)C1", "Potency": "inactive"}
